Screening results from PubChem BioAssay.
PLAP activator: activates human placental alkaline phosphatase. activation fold at 20 µM. purified PLAP enzyme, luminescent substrate read-out; stronger effect = higher value. 96,000 tested, 1.2% active; in the data active = activation fold above about 2
Target sequence (P05187 whole entry, looked up): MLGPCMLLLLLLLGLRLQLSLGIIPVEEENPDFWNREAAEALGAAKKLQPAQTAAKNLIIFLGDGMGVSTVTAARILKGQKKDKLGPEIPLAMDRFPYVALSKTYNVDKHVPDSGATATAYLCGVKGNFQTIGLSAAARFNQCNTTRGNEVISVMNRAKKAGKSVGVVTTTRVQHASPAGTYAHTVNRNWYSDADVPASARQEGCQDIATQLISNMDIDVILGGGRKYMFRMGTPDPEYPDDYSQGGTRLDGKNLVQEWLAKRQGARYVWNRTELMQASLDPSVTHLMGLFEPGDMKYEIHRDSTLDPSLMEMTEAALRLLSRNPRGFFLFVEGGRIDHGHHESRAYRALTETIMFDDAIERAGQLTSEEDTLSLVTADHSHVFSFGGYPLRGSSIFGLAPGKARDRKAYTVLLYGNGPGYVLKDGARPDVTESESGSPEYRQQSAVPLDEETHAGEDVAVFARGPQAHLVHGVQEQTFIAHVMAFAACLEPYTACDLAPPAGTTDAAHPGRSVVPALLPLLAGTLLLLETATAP
TNFa cytotox: HUVEC cytotoxicity counter-screen, TNF alpha stimulated | HUVEC TNFalpha-stimulated, Hoechst cell count, imaging | cell count reduction, % at 2 µM | 93,000 tested, 0.17% active | AID 848;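 active = cell count reduction exceeding the screen mean by over 5 SD, scaled to untreated wells per plate, cut at about 78% in these data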;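 note: cells counted after 24 h of TNF alpha exposure following the 1 h pretreatment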
VCAM1 TNFa inh: reduces TNF alpha induced VCAM1 expression in HUVEC; HUVEC TNFa-induced VCAM-1 immunofluorescence, high-content imaging; inhibition, % at 2 µM; 95,000 tested, 0.48% active; AID 802;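 active = inhibition above the batch mean plus 3 SD, with images confirmed as a hit by eye, cut at about 37% in these data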;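 note: 0% = TNF-stimulated DMSO wells and 100% = unstimulated control wells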
E-sel TNF inh: blocks E-selectin expression induced by TNF alpha | 120,000 tested, 0.71% active | HUVEC TNFa-induced E-selectin immunofluorescence, high content | inhibition, % at 2 µM;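 active = inhibition above the batch mean plus 3 SD, and confirmed as a hit on visual image review, cut at about 43% in these data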;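 note: 0% = TNF-stimulated DMSO wells and 100% = unstimulated control wells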
cytoskel mod: alters cytoskeleton assembly in HUVEC cells | HUVEC TNFa F-actin phalloidin imaging, high content | inhibition, % at 2 µM | 91,000 tested, 0.18% active;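 active = inhibition above the batch mean plus 3 SD and confirmed as a hit by visual image inspection, cut at about 30% in these data, passing the limit was not always enough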
Starred values were filed as active, the others as inactive. This is a sample that favours compounds with a hit; in the whole collection about 2% have one here.

CCC(=O)c1ccc(OCC(=O)NC2(C#N)CCCCC2)cc1 was read as E-sel TNF inh -2.
For COc1ccc(-c2cc(C)nc(SCc3cccc(C(=O)O)c3)n2)cc1 the results were E-sel TNF inh 69*.
`CCOc1ccc(NC(=O)/C=C/c2ccc(OC)cc2)c([N+](=O)[O-])c1` gave E-sel TNF inh 61*.
O=C1N/C(=N\N=C\c2cccnc2)SC1Cc1ccc(SC(F)F)cc1 (centres undefined) was read as PLAP activator 2.1*, TNFa cytotox -1, VCAM1 TNFa inh -1, E-sel TNF inh 7 and cytoskel mod -15.
N=c1nc(N)nc2n1NC(c1ccc(F)cc1)=CS2 was read as PLAP activator 1, TNFa cytotox -2, VCAM1 TNFa inh 55*, E-sel TNF inh 15 and cytoskel mod -16.
For O=C(CSc1ncn[nH]1)c1cccc([N+](=O)[O-])c1 the results were E-sel TNF inh -26.
`O=C(Cc1ccc(-n2cccc2)cc1)NC1CCCCCC1` gave TNFa cytotox -10, VCAM1 TNFa inh 41*, E-sel TNF inh -18 and cytoskel mod -9.
CC1=Nc2ccccc2/C1=C/c1c(N)n2c(S(=O)(=O)CC(C)C)nsc2nc1=O was read as E-sel TNF inh 96*.
For COc1cccc(=O)c2c(C)n(C)c(C)c12 the results were PLAP activator 1, TNFa cytotox -34, VCAM1 TNFa inh 1, E-sel TNF inh -2 and cytoskel mod -10.
Cc1ccc(-n2c(C)cc(C(=O)OCC(=O)N(CC(C)C)C3CCS(=O)(=O)C3)c2C)cc1 (centres undefined) was read as PLAP activator 1.2, TNFa cytotox -46, VCAM1 TNFa inh 1, E-sel TNF inh -11 and cytoskel mod 12.
`COCCn1c(SCC(=O)N2CCCCC2)nc2ccccc2c1=O` gave PLAP activator 1.1, TNFa cytotox -5, VCAM1 TNFa inh -16, E-sel TNF inh 96* and cytoskel mod -11.
For CC(=O)Nc1ccc(NC(=O)c2ccccc2S(=O)(=O)c2ccc([N+](=O)[O-])cc2)cc1 the results were E-sel TNF inh -41.
Screening Cc1ccc(/C=N/Nc2ncc(Cl)cc2Cl)s1 returned PLAP activator 2.8*, TNFa cytotox -2, VCAM1 TNFa inh -18, E-sel TNF inh -7 and cytoskel mod -16.
For Cc1noc(C)c1S(=O)(=O)N1CCC(C(=O)N2CCN(Cc3ccc4c(c3)OCO4)CC2)CC1 the results were PLAP activator 1.7 and E-sel TNF inh 73*.
Screening COc1ccc(Oc2ccccc2C=O)cc1 returned PLAP activator 1, TNFa cytotox -21, VCAM1 TNFa inh -12, E-sel TNF inh 11 and cytoskel mod 13.
Screening CCOC(=O)C1C(c2cccc([N+](=O)[O-])c2)C2C(=O)NN=C2CC1(C)O (centres undefined) returned E-sel TNF inh -1.
Cc1cccc(NC(=O)Nc2cccc(C#N)c2)n1 was read as PLAP activator 0.9 and E-sel TNF inh 11.
`O=C1/C(=C/c2cccs2)SC(=S)N1c1ccccc1` gave PLAP activator 0.9, TNFa cytotox -9, VCAM1 TNFa inh -2, E-sel TNF inh 56* and cytoskel mod -2.
Screening COc1ccc(N2CCN(C(=O)c3ccc(NS(=O)(=O)c4ccccc4)cc3)CC2)cc1 returned TNFa cytotox 5, VCAM1 TNFa inh -4, E-sel TNF inh -36 and cytoskel mod 4.
`CCc1nnc(NC(=O)CSc2nnc(CCc3nc4ccccc4[nH]3)n2C)s1` gave PLAP activator 1.2, TNFa cytotox -2, VCAM1 TNFa inh 8, E-sel TNF inh 3 and cytoskel mod 3.
`Cc1cc(C)nc(Nc2ccc(N3CCCC3)cc2)n1` gave PLAP activator 1.2, TNFa cytotox -19, VCAM1 TNFa inh -11, E-sel TNF inh -19 and cytoskel mod -23.
CCC(C)c1ccccc1OCCOCCN1CCCC1 (centres undefined) was read as E-sel TNF inh -3.
For Oc1ccccc1Nc1nc(NCC2CCCO2)c2ccccc2n1 (centres undefined) the results were PLAP activator 0.9, TNFa cytotox -20, VCAM1 TNFa inh -11, E-sel TNF inh 65* and cytoskel mod 6.
For Clc1cccc(-c2nnc(SCc3nc4ccccc4[nH]3)n2Cc2ccco2)c1 the results were PLAP activator 2.2*, TNFa cytotox -7, VCAM1 TNFa inh -14, E-sel TNF inh 32 and cytoskel mod 28.
For COc1ccccc1C(=O)Nc1nnn(C)n1 the results were PLAP activator 1, TNFa cytotox 78*, VCAM1 TNFa inh 53 and cytoskel mod -32.
CCC(=O)Nc1ccc(C(=O)CSc2nc3ccccc3[nH]2)cc1 was read as E-sel TNF inh 1.
For COc1ccc(-c2nc(C(N)=O)c3[nH]c(=O)n(-c4ccccc4OC)c3n2)c(OC)c1 the results were PLAP activator 2.4*, TNFa cytotox 6, VCAM1 TNFa inh 10, E-sel TNF inh 27 and cytoskel mod 14.
Cc1ccc(S(=O)(=O)Nc2ccc(Cl)cc2C(=O)c2ccc(F)cc2)cc1 was read as E-sel TNF inh -18.
Cc1cccc(Nc2nnc(SCc3cn4ccsc4n3)s2)c1 was read as PLAP activator 2.1*, TNFa cytotox -25, VCAM1 TNFa inh 18, E-sel TNF inh 18 and cytoskel mod 19.
Screening Clc1cnc(N/N=C/c2cccs2)c(Cl)c1 returned PLAP activator 1.5, TNFa cytotox 8, VCAM1 TNFa inh 20, E-sel TNF inh -7 and cytoskel mod 32.
Screening COc1ccc(NC(=O)/C(Cl)=C(/Cl)S(=O)(=O)Cc2ccc(C)cc2)cn1 returned PLAP activator 0.8, TNFa cytotox 30, VCAM1 TNFa inh 51*, E-sel TNF inh 72* and cytoskel mod -24.
For CCN1CCN(S(=O)(=O)c2cccc([N+](=O)[O-])c2)CC1 the results were PLAP activator 0.9, TNFa cytotox -4, VCAM1 TNFa inh 4, E-sel TNF inh 11 and cytoskel mod -15.
Screening Cc1cccn2c(=O)c(C=O)c(Sc3ncccn3)nc12 returned E-sel TNF inh -11.
Screening CC1Cc2cc(/C(O)=C3/C(=O)C(=O)N(CCCn4ccnc4)C3c3cccnc3)ccc2O1 (centres undefined) returned PLAP activator 0.9, TNFa cytotox -18, VCAM1 TNFa inh 12, E-sel TNF inh -68 and cytoskel mod 17.
Screening CC(C)(C)c1ccc(-c2cc(C(=O)NNC(=O)Nc3ccccc3)c3ccccc3n2)cc1 returned PLAP activator 2.1*, TNFa cytotox -18, VCAM1 TNFa inh 7, E-sel TNF inh -9 and cytoskel mod 2.
Screening C=CCNC(=O)c1c(Cl)cccc1Cl returned VCAM1 TNFa inh -32, E-sel TNF inh -17 and cytoskel mod 47*.
For Clc1ccc(-c2nnc(-c3ccco3)o2)cc1 the results were PLAP activator 1, TNFa cytotox -12, VCAM1 TNFa inh -10, E-sel TNF inh 77* and cytoskel mod -1.
